Screening results: PubChem BioAssay, National Center for Advancing Translational Sciences (NCATS)
PLK1 PBD inh: inhibitors of human PLK1 polo-box domain binding. P53350. Plk1 PBD binding of FITC phosphopeptide, fluorescence polarization. 2.8% of 360,000 active. Potency, µM, for inactives: max response, negative = inhibition, usual class: inhibitors; further: series mostly up to about 57 µM; nearly all actives have a fitted effect of over 65% in size
ALDH1A1 inh: ALDH1A1 (human) enzyme inhibition | Potency, µM (titrated, usually from 75.3 µM), without a hit: at the top dose activity, negative = inhibition, hits mostly inhibitors | Purified ALDH1A1, NADH fluorescence, propionaldehyde substrate | AID 1030 | P00352 | 7.3% of 220,000 active; active means well fitted inhibition curve with a large enough effect, not every such curve was filed as active; inconclusive means small, poorly fitted or top-dose-only effect, or another doubt; inactive means no such curve, though single readings can be large or run the other way;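 further: plate controls were no enzyme wells and a reference inhibitor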
VP16 counter: Gal4-VP16 reporter inhibition counter-screen | 3.5% of 310,000 active | Potency, µM (doses to about 53.6 µM), for inactives: at the top dose activity, negative = inhibition, hits mostly inhibitors | Drosophila S2 Gal4-VP16 UAS-luciferase, luminescence, 20 h;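 further: Gal4-VP16 expression switched on by copper sulfate through the metallothionein promoter; nearly all actives have a fitted effect of over 50% in size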
Sfp PPTase inh: inhibitors of Bacillus subtilis Sfp phosphopantetheinyl transferase. Q9F4F7. Biochemical Sfp PPTase activity, qHTS. Potency, µM, inactives show largest response in the series, negative = inhibition, usual class: inhibitors. 3.5% of 310,000 active. AID 1490;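 further: the enzyme is Sfp with the accession as filed and its product quenches rhodamine fluorescence; 0% = enzyme reaction without inhibitor and -100% = no enzyme wells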
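Fluorescence-quenching assay with 15 nM Sfp, 5 uM rhodamine-CoA and 12.5 uM BHQ-2-labelled ybbR peptide in pH 7.6 Hepes/MgCl2 buffer. Enzyme was pre-incubated with compound for 15 min at room temperature. Rate was taken from the 30-min fluorescence change (525/598 nm).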
RORgamma inh: inhibitors of mouse ROR gamma transcriptional activity | P51450 | Drosophila S2 Gal4-RORgamma UAS-luciferase reporter, 20 h | Potency, µM (series often up to 53.6 µM), inactives show at the highest dose activity change, negative = inhibition, actives largely listed as inhibitors | 5.4% of 310,000 active; further: nearly all actives have a fitted effect of over 60% in size
Target sequence (P51450 whole entry, looked up, the tested form may be a part): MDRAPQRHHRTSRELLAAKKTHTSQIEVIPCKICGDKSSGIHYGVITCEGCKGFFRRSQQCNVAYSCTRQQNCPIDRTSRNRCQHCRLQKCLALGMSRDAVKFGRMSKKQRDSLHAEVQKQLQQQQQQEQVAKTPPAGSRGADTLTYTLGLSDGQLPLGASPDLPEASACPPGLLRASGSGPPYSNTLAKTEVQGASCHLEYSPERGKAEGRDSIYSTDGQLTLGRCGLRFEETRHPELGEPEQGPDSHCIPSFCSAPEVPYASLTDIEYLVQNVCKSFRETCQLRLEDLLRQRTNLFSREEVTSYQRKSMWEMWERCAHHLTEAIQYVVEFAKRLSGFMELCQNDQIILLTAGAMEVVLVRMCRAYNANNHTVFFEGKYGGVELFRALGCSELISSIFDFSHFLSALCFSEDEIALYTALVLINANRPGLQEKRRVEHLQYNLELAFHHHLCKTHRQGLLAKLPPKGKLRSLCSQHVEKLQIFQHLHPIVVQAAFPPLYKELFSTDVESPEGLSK
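Stably transfected Drosophila Schneider cells are the test system, with ROR gamma fused to Gal4 and luciferase under UAS control; luminescence is read after 20 hr of 700 uM copper sulfate induction at ambient temperature.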
Active calls of the source: *; ? = inconclusive; nt = no result given; ! = not confirmed by another sample; [ ] = remark or other dose. This is a sample that favours compounds with a hit; in the whole collection about 12% have one here. Unless noted, the call rests on the fitted dose curve; in most records, active means well fitted curve in the direction sought with a large enough effect; inconclusive means small, poorly fitted or top-dose-only effect, or another doubt; inactive means no such curve, though single readings can be large; an effect the other way counts as inactive or inconclusive. Unless noted, on the % scale 0 is the no-effect control and ±100 the full control effect; potency means the concentration at half of the fitted maximal effect.

SMILES	PLK1 PBD inh	ALDH1A1 inh	VP16 counter	Sfp PPTase inh	RORgamma inh
C/C=C1/CN2CC[C@]34C(=C(C=O)[C@H]1C[C@@H]23)Nc1ccccc14	nt	-8%	14%	?	15%
CCOc1cc(-c2ccc(N)c(OCC)c2)ccc1N	3.4µM*	?	-9%	-27%	4%
CCOC(=O)C1=Nc2ccccc2/C1=C\c1c(O)n(C)c(=O)n(C)c1=O	13µM*	nt	3%	-20%	37%
c1ccc(-c2ccccc2)cc1	nt	?	0%	nt	4%
COc1ccc(Cc2nccc3cc(OC)c(OC)cc23)cc1OC	-10%	-2%	28µM*!	-9%	?
CC(=O)N1CCN(Cc2ccc(Cl)nc2)CC1	0%	nt	2%	1%	-34%
Nc1cccc2ccccc12	nt	?	2%	nt	-23%
C=CCBr	nt	-17%	7%	nt	5%
O=C1NC(=S)N(c2ccc(F)cc2)C(=O)/C1=C/c1ccco1	nt	nt	-20%	25µM*	-25%
CN(C)CCCNc1c2c(nc3ccc(Cl)cc13)CCCC2	nt	6%[13.5 µM]	nt	nt	nt
Cc1ccc(N2C(=O)NC(=O)/C(=C\C=C\c3ccco3)C2=O)cc1	1.9µM*	nt	5.6µM*	?	?
CCC(C)n1c(C)cc(C(N)=O)c1C (stereo not drawn)	0%	6%	12%	9%	-20%
CC(C)(C)c1cc(C#N)cc(Br)c1OP(=O)(Oc1c(Br)cc(C#N)cc1C(C)(C)C)c1ccccc1	nt	14%[13.5 µM]	nt	nt	nt
CC(=O)O[C@H]1C(=O)[C@@]2(C)C([C@H](OC(=O)c3ccccc3)[C@]3(O)C[C@H](OC(=O)[C@H](O)[C@@H](NC(=O)Cc4ccccc4)c4ccccc4)C(C)=C1C3(C)C)[C@]1(OC(C)=O)CO[C@@H]1C[C@@H]2O (stereo partly drawn)	-5%	nt	13µM*	15%	?
Cn1cccc1/C=C1\C(=O)NC(=O)N(Cc2ccco2)C1=O	24µM*	?	4%[10 µM]	-20%	-5%
O=P(OCCCl)(OCCCl)OCCCl	nt	28µM*	-2%	nt	-1%
CCN(c1ccc(C)cc1C)S(=O)(=O)c1nnc(NC(=O)c2ccco2)s1	27µM*	nt	3%	14%	?
O=C1OC(c2ccc(O)c(S(=O)(=O)O)c2)(c2ccc(O)c(S(=O)(=O)O)c2)c2c(Br)c(Br)c(Br)c(Br)c21	nt	2%	-8%	19%	-5%
CN1C(=O)/C(=C\c2ccc(N3CCCCCC3)cc2)C(=O)NC1=S	2.1µM*	0.071µM*	2%	?	-5%
COc1ccc(-n2c(SCCN(C)C)nc3ccccc3c2=O)cc1	-1%	nt	4%	-7%	14%
CCOC(=O)C1CCN(/C=C2/C(=O)NC(=O)N(Cc3ccco3)C2=O)CC1	?	3.5µM*	-3%	?	-26%
c1ccc2c(c1)CN1CCCC1=N2	-20%	21%	-3%	6%	2%
CCC(=NCc1ccco1)c1c(O)n(C2CCCCC2)c(=O)[nH]c1=O	-11%	?	-10%	-7%	?
CCC(CC)C1C(C#N)=C(N)Oc2c1c(=O)oc1ccccc21 (stereo not drawn)	-3%	-7%	-12%	9%	24%
CC[C@H]1C2CC3[C@@H]4N(C)c5ccccc5[C@]45C[C@@H](C2[C@H]5O)N3[C@@H]1O (stereo partly drawn)	nt	7%	3%	8%	4%
SMILES	PLK1 PBD inh	ALDH1A1 inh	VP16 counter	Sfp PPTase inh	RORgamma inh
CC(=O)OCC1=C(C(=O)[O-])N2C(=O)[C@@H](NC(=O)CCC[C@@H](N)C(=O)[O-])[C@H]2SC1.[Zn+2]	nt	3%	nt	nt	nt
CCC(=O)c1c(O)n(C2CCCCCC2)c(=O)[nH]c1=O	-11%	25µM*	-1%	7%	5%
COc1cccc(/C=N/NC(=O)c2c(C)nc3ccc(Br)cn23)c1	1%	?	?	18%	14µM*
CC(C)C(O)(C(=O)OC[C@@H]1CC[N+]2([O-])CCCC12)C(C)O (stereo partly drawn)	nt	8%	-11%	11%	-1%
COc1ccc(-c2nc3ccccc3c(=O)n2-c2nccs2)cc1	1%	-13%	?	-2%	6.3µM*
Cc1ccc(N2C(=O)NC(=O)/C(=C\C=C\c3ccco3)C2=O)cc1C	1.5µM*	?	7.1µM*	-71%	13µM*
O=C(CN1CCOCC1)c1ccc2cc[nH]c2c1	-15%	?	-5%	50µM*	4%
COc1ccc(-n2c(CN3CCOCC3)nc3ccccc3c2=O)c(OC)c1	-7%	nt	-5%	2%	-36%[1.91 µM]
CCOc1ccc(OCC)c(NC(=O)CN2CCN(c3ccc(C)cc3C)CC2)c1	-7%	?	-13%	32µM*	?
